Only some compounds are listed: those with a hit (about 0.93% of all), similar ones and a draw of the others.
AGP1 TOR yeast: yeast TOR pathway AGP1-GFP modulation | S. cerevisiae AGP1-GFP multiplex flow cytometry, 3 h; GFP as percent of DMSO wells | GFP response vs DMSO, % at 10 µM | hit rate 0.02% among 320,000;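 active = GFP response relative to DMSO above a set limit, near screen average plus 3 SD, cut at about 150% in these data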;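 also: median GFP channel fluorescence of the gated AGP1 strain per well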
CIT2 TOR yeast: modulators of TOR pathway CIT2-GFP in S. cerevisiae. S. cerevisiae CIT2-GFP strain, flow cytometry, 3 h; 100 means same as DMSO wells. GFP response vs DMSO, % at 10 µM. hit rate 0.065% among 320,000;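 active = GFP response relative to DMSO above a set limit, near the screen mean plus 3 SD, cut at about 150% in these data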;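 also: ratio of well median GFP fluorescence to mean of DMSO wells on the plate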
LAP4-GFP MLPCN: modulators of TOR pathway LAP4-GFP in S. cerevisiae; S. cerevisiae LAP4-GFP multiplex, flow cytometry GFP, 3 h; median GFP as percent of DMSO wells; GFP response vs DMSO, % at 10 µM; hit rate 0.34% among 320,000; AID 2023;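 active = GFP response vs DMSO above a set limit, about the screen mean plus 3 SD, cut at about 150% in these data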
MEP2 TOR yeast: yeast TOR pathway MEP2-GFP modulation; hit rate 0.51% among 330,000; S. cerevisiae MEP2-GFP strain, flow cytometry GFP, 3 h; 100% = DMSO control level; GFP response vs DMSO, % at 10 µM;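 active = GFP response versus DMSO above a set limit, roughly screen mean plus 3 SD, cut at about 180% in these data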;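 also: median GFP fluorescence of the barcode-gated MEP2-GFP cells per well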
RPL19A-GFP yeast: yeast TOR pathway RPL19A-GFP modulation. percent response vs DMSO, % at 10 µM. hit rate 0.3% among 330,000. S. cerevisiae RPL19A-GFP strain, flow cytometry, 3 h; hits give low values;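 active = percent response vs DMSO below 50%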;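 also: median channel GFP fluorescence of the barcoded RPL19A-GFP strain; ratio of sample median GFP to plate DMSO average so 100% = DMSO; lower means less RPL19A-GFP as with rapamycin TOR inhibition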
LAP4 cherry2: reconfirmed LAP4-GFP TOR pathway modulator in yeast | AID 2621 | S. cerevisiae LAP4-GFP strain, flow cytometry GFP, 3 h | hit rate 20% among 590 | shares compounds with LAP4-GFP MLPCN | GFP response vs DMSO, % at 10 µM;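 active = GFP signal as percent of the solvent control above about 150%, meaning raised reporter expression, limit read from the data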;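 also: ratio of well median GFP fluorescence to plate DMSO mean so 100% = DMSO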
MEP2-GFP pick2: yeast MEP2-GFP modulation, second cherry pick; S. cerevisiae MEP2-GFP strain, flow cytometry GFP, 3 h; GFP response vs DMSO, % at 10 µM; shares compounds with LAP4-GFP MLPCN; hit rate 10% among 590; AID 2622;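 active = GFP signal above 150% of the solvent control wells, that is a rise of more than half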;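 also: median channel GFP fluorescence of all gated yeast cells per well; ratio of median GFP to plate DMSO average so 100% = DMSO level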
RPL19A-GFP pick2: reconfirmed modulator of RPL19A-GFP TOR reporter in yeast; shares compounds with LAP4-GFP MLPCN; hit rate 3% among 590; S. cerevisiae RPL19A-GFP strain, flow cytometry GFP, 3 h; hits give low values; 100% means same as DMSO wells; GFP response vs DMSO, % at 10 µM; AID 2623;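 active = under 65% GFP response relative to DMSO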;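 also: median GFP channel fluorescence per well over the all cells gate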
CIT2 GFP CP2: reconfirmed modulator of CIT2-GFP TOR reporter in yeast; hit rate 8% among 590; S. cerevisiae CIT2-GFP strain, flow cytometry GFP, 3 h; DMSO control wells read 100%; GFP response vs DMSO, % at 10 µM; shares compounds with LAP4-GFP MLPCN;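 active = GFP response vs DMSO above about 150%, limit read from the data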;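 also: median green fluorescence per well over all gated yeast cells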
AGP1-GFP pick2: yeast AGP1-GFP TOR reporter modulation, second cherry pick; 590 tested, under 10 active; AID 2643; percent response vs DMSO, % at 10 µM; shares compounds with LAP4-GFP MLPCN; S. cerevisiae AGP1-GFP strain, flow cytometry GFP, 3 h;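 active = over 150 percent of DMSO response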;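 also: median GFP channel fluorescence over all cells without mother daughter split; sample median GFP divided by mean DMSO control so 100% equals DMSO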
s288c autofluor: compound is autofluorescent in yeast s288c cells; shares compounds with LAP4-GFP MLPCN; S. cerevisiae s288c, 520 nm autofluorescence, flow cytometry, 3 h; hits give high values; zero means same as solvent-only cells; fluorescence change (kMESF span) at 33 µM; 610 tested, under 10 active; AID 2757;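 active = fluorescence span over the dose series, or activity score, above about 33, limit read from the data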
* = called active by the depositor; x = no result given.

SMILES	AGP1 TOR yeast	CIT2 TOR yeast	LAP4-GFP MLPCN	MEP2 TOR yeast	RPL19A-GFP yeast	LAP4 cherry2	MEP2-GFP pick2	RPL19A-GFP pick2	CIT2 GFP CP2	AGP1-GFP pick2	s288c autofluor
CCOC(=O)C1=C(COC(=O)[C@@H](NC(=O)c2cccc(C)c2)C(C)C)NC(=O)NC1C (stereo not given in full)	104	109	96	105	103	x	x	x	x	x	x
O=C(N/N=C/c1ccc(Br)s1)c1ccco1	107	98	119	96	98	x	x	x	x	x	x
COc1cc(/C=C2\C(=O)ON=C2c2ccccc2)cc(Cl)c1O	109	108	117	111	112	x	x	x	x	x	x
O=C(Nc1nnc(-c2ccc(F)cc2)o1)c1cccc([N+](=O)[O-])c1	103	99	164*	111	98	x	x	x	x	x	0.2
O=C1C=CC(=O)N1N(c1ccccc1)c1ccccc1	72	74	122	84	100	x	x	x	x	x	1
CCCN1CCc2c(sc(NC(=S)NC(=O)c3ccccc3)c2C#N)C1	100	157*	139	129	112	x	x	x	x	x	1.6
C=CCOc1ccc(/C=C/C(=O)OCC(=O)N2CCC(c3ccccc3)=N2)cc1	122	171*	170*	174	116	98	102	98	98	98	x
CC1=NNC(=O)/C1=C\c1cn(-c2ccccc2)nc1-c1ccccc1	81	x	198*	84	55	x	x	x	x	x	2.4
CCOC(=O)Cn1c(CN2CCOCC2)nc2c1c(=O)n(C)c(=O)n2C	106	101	222*	95	69	108	119	101	115	99	x
O=C(c1ccc(Cl)cc1)N1CCN(c2cccc3[nH]ccc23)CC1	98	91	259*	87	65	x	x	x	x	x	-0.2
N#C/C(=C\c1cc(Br)ccc1F)C(=O)NC1CC1	98	74	156*	94	98	156*	111	95	122	102	0.51
CC(C)C(=O)NC(c1cccs1)c1cc([N+](=O)[O-])c2cccnc2c1O (stereo not given)	55	109	153*	128	88	x	x	x	x	x	-0.1
N#Cc1cc([N+](=O)[O-])c(-n2nnc3ccccc32)c([N+](=O)[O-])c1	93	85	206*	93	87	x	x	x	x	x	-0.2
Cc1cc(=O)[nH]c(SCC(=O)NCC2CCCCC2)c1C#N	99	97	98	97	96	x	x	x	x	x	x
O=C1/C(=C/C=C/c2ccccc2)Oc2c1ccc(O)c2CN1CCN(CCO)CC1	97	94	103	99	97	x	x	x	x	x	x
COc1ccc(C)cc1NC(=O)CN1C(=O)c2ccccc2S1(=O)=O	102	107	95	105	100	x	x	x	x	x	x
O=c1oc(Cl)c(Cl)c2ccccc12	82	78	191*	102	99	120	106	103	103	101	x
CCCCc1nc(C(N)=O)c2[nH]c(=O)n(-c3ccc(OC)c(OC)c3)c2n1	99	98	102	97	98	x	x	x	x	x	x
O=c1c(-c2cccc([N+](=O)[O-])c2)[n+]([O-])c2ccccc2n1O	28	112	94	141	74	x	x	x	x	x	x
Cc1ccc(NC(=S)NCc2ccc(Cl)cc2)c(C)c1	95	94	102	101	105	x	x	x	x	x	x
CCS(=O)(=O)Nc1cccc(-c2ccc3nnc(-c4cccnc4)n3n2)c1	120	101	171*	88	79	99	103	100	102	100	x
Cc1cc(C)c(S(=O)(=O)ON2C(=O)c3ccccc3C2=O)cc1C	75	76	171*	109	70	x	x	x	x	x	2.2
O=C(Nc1cccc(N=Cc2cc(Cl)cc(Br)c2O)c1)c1ccco1	90	93	128	96	95	x	x	x	x	x	x
CC(C)(C)C1CCC(=NNC(=O)C(=O)NCc2ccco2)CC1 (stereo not given)	83	84	88	115	60	96	98	99	105	100	x
C[n+]1cccc2c(Br)ccc([O-])c21	108	100	111	103	101	x	x	x	x	x	x
SMILES	AGP1 TOR yeast	CIT2 TOR yeast	LAP4-GFP MLPCN	MEP2 TOR yeast	RPL19A-GFP yeast	LAP4 cherry2	MEP2-GFP pick2	RPL19A-GFP pick2	CIT2 GFP CP2	AGP1-GFP pick2	s288c autofluor
CCOc1ccc(S(=O)(=O)Nc2ccccc2C(=O)N2CCOCC2)cc1	95	100	89	93	96	x	x	x	x	x	x
Cc1ccc(-n2nc3c(N4CCC(C(=O)N5CCC(C(N)=O)CC5)CC4)nnc(C)c3c2C)cc1	97	102	91	103	97	x	x	x	x	x	x
CCN(CCn1cccn1)C(=O)C1CCC(=O)N(CCc2cccc(F)c2)C1 (stereo not given)	99	99	87	83	102	x	x	x	x	x	x
Cc1ccnc2c1ccc1c(C)ccnc12	90	85	166*	101	94	99	110	97	96	97	x
CN(C)c1ccc(/C=C/c2cc[n+](C)cc2)cc1	123	182*	199*	249*	116	x	x	x	x	x	11
CC(C)NC(=O)c1onc(CSc2ccc(Cl)cc2)c1C(=O)NC(C)C	83	88	127	89	94	x	x	x	x	x	x
CC(OC(=O)c1ccco1)C(=O)Nc1ncc(Cl)cc1Cl (stereo not given)	93	88	104	92	98	x	x	x	x	x	x
CCOC(=O)CC(=O)Nc1ccc(C)cc1	96	103	93	103	100	99	102	99	100	100	x
Cc1ccc(OCC(=O)N2N=C(c3ccncc3)CC2(O)C(F)(F)F)cc1C (stereo not given)	x	x	x	103	102	x	x	x	x	x	x
Clc1cnc(N/N=C/c2cccs2)c(Cl)c1	83	92	158*	98	99	x	x	x	x	x	0.41
O=C(Nc1nnc(-c2ccc(F)cc2)o1)c1cc(Cl)sc1Cl	115	102	164*	118	98	167*	121	112	139	104	0.7
O=[N+]([O-])c1cccnc1S(=O)(=O)c1ccccc1	104	102	128	96	98	x	x	x	x	x	x
Cn1ncc2c(O/N=C(\N)c3ccc(C(C)(C)C)cc3)ncnc21	64	118	188*	91	66	x	x	x	x	x	1.8
